Assay results: PubChem BioAssay AID489042 (NMMLSC, 2010)
Values without a mark were called inactive. Calls of active or inactive are those of the source. Rule as the data show it: active = inhibition score above about 11; inactive = the rest.

Test: S. cerevisiae short- and long-term growth effects – BY4741, OD595, 24 h, dose response (AID 489042)
Conditions: active compounds read high

## COc1ccc2cc(C3CC(c4ccco4)=NN3S(=O)(=O)c3ccccc3)c(Cl)nc2c1 (centres undefined)
  inhibition score: 0

## O=C(/C=C/c1ccccc1)NC(=S)NNC(=O)Cc1cccs1
  inhibition score: 21 (active)

## CCN(CC)C(=O)c1cccc2nc3ccccc3nc12
  inhibition score: 0

## CC(=O)Nc1ccc2nc3ccccc3nc2c1
  inhibition score: 0

## O=C(Nc1ccc2nc3ccccc3nc2c1)c1ccccc1
  inhibition score: 21 (active)

## O=C(c1cccc2nc3ccccc3nc12)N1CCOCC1
  inhibition score: 0

## Cc1ccccc1NC(=O)c1cccc2nc3ccccc3nc12
  inhibition score: 0

## FC(F)(F)c1nc2cc3nc4ccccc4[nH]c3cc2n1
  inhibition score: 0

## Cc1ccc(-c2nn(C(C)(C)C)c3ncnc(N)c23)cc1
  inhibition score: 21 (active)

## Cc1cc(C)c2[nH]c3nc(SCC(=O)O)nnc3c2c1
  inhibition score: 0

## C[C@@]12C(=O)OC(=O)[C@]1(C)C1CCC2O1
  inhibition score: 21 (active)

## Cc1cc(C)cc(NC(=O)CN2CCN(c3ccccn3)CC2)c1
  inhibition score: 0

## C/C(=N\Nc1ncnc2sc(C)c(C)c12)c1ccccn1
  inhibition score: 21 (active)

## CC(C)OC(=O)c1ccc2nc3ccccc3nc2c1
  inhibition score: 10

## CSc1nnc(-c2ccc([N+](=O)[O-])cc2)o1
  inhibition score: 0

## O=C(Nc1ccc2nc3ccccc3nc2c1)c1ccc(Br)cc1
  inhibition score: 0

## CC(C)(C)n1nc(-c2ccc(F)cc2)c2c(N)ncnc21
  inhibition score: 21 (active)

## C=CCSc1nnc(-c2ccc([N+](=O)[O-])cc2)o1
  inhibition score: 10

## C=CCOn1c(=O)c(-c2cccs2)[n+]([O-])c2ccccc21
  inhibition score: 0
